# DAX1 inh-1: NR0B1 (DAX1) inhibition; HEK293 Gal4-DAX1 luciferase reporter, luminescence; inhibition, % at 6.75 µM; 340,000 compounds, 0.99% hits;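 active = inhibition above the mean over all tested compounds plus 3 SD, cut at about 4.2% in these data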;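 also: 0% = DAX1-transfected cells with DMSO and 100% = empty-vector control cells with DMSO; inhibition shows as a rise in luminescence from relieved DAX1 repression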
# Target sequence (P51843 207-470 limits assumed): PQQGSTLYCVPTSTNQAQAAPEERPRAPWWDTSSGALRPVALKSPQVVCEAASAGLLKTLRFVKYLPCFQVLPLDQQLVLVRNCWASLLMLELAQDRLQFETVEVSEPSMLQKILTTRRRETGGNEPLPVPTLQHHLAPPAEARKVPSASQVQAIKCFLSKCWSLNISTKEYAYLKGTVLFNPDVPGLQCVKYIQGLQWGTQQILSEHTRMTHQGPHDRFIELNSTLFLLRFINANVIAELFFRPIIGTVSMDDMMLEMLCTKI
# ssDAF-12 act: activators of S. stercoralis DAF-12 nuclear receptor | HEK293 ssDAF-12/GRIP1 lit1-tk-luc reporter, luminescence; % of 3 µM dafachronic acid response | activation, % at 6.8 µM | 370,000 compounds, 1% hits | AID 652126;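 active = activation above the mean over all tested compounds plus 3 SD, cut at about 0.9% in these data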;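 also: 0% = DMSO-only wells and 100% = 3 µM delta7-dafachronic acid wells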
# DAX1 inh-2: DAX1 (NR0B1) inhibition, primary screen | HEK293T StAR-luciferase reporter, SF-1/DAX-1 repression relief | inhibition, % at 6.8 µM | 370,000 compounds, 1.1% hits;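 active = inhibition above the mean over all tested compounds plus 3 SD, cut at about 3.6% in these data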;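 also: 0% = DAX-1 cells with DMSO and 100% = cells lacking DAX-1 with DMSO; higher inhibition means more luminescence from relief of DAX-1 repression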
# hcDAF-12 act: activates DAF-12 receptor from parasite H. contortus; AID 652067; 370,000 compounds, 1.4% hits; HEK293 hcDAF-12 lit1-tk-luc reporter, luminescence; 0% DMSO, 100% Δ7-dafachronic acid; activation, % at 6.8 µM;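 active = activation above the mean of all tested compounds plus 3 SD, cut at about 5.5% in these data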;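 also: 100% = response to 3 µM Δ7-dafachronic acid high control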
# hgDAF12 agonist: hgDAF-12 agonism, primary luciferase screen; 370,000 compounds, 1.8% hits; HEK293 GAL4-hgDAF12 UAS-luciferase reporter, agonist luminescence; normalized to butyrate control; activation, % at 6.8 µM;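 active = activation above a cutoff set at the mean of all screened compounds plus 3 SD, cut at about 10% in these data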;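 also: 0% = DMSO wells and 100% = sodium butyrate wells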
# The depositor's hits bear a star; . = no result shown. A selection: hits, their analogues and other compounds. The true share with any hit is near 4.1%.
SMILES,DAX1 inh-1,ssDAF-12 act,DAX1 inh-2,hcDAF-12 act,hgDAF12 agonist
c1ccc(C[n+]2csc3ccccc32)cc1,1.3,1.1*,0.8,2.3,3.1
O=C(O)c1[nH]c2ccccc2c1C(c1c(F)cccc1Cl)c1c(C(=O)O)[nH]c2ccccc12,1.2,-0.6,0.4,-0.9,5.0
COc1cc(CO)cc(Br)c1OCc1cccnc1,-0.4,-1.4,-0.7,-2.0,2.4
COc1ccccc1/C=C1/C(=O)N(c2ccccc2)N=C1C,0.1,-0.8,0.0,0.6,1.3
Cc1ccc(-n2nc3c(=O)n(CC(=O)NC(C)CCc4ccccc4)nc(C)c3c2C)cc1 (stereo unspecified),-1.4,.,.,.,.
C=CCNc1nc(-c2ccc([N+](=O)[O-])cc2)cs1,-0.6,-0.7,0.3,1.0,11.6*
Cc1cc2nc(/C=C/c3cccnc3)[nH]c2cc1C,0.0,1.7*,4.0*,6.4*,6.8
COc1ccc(C=NNC(=O)c2ccncc2)cc1,.,-1.0,0.7,0.1,3.0
Cc1cccc(-c2cnn(-c3ccccc3)c2N)c1,2.2,-0.8,0.7,3.5,6.0
CNC(=S)NNC(=O)c1ccc(C(C)(C)C)cc1,3.5,-1.1,0.5,3.9,2.4
O=C(NNc1nc2ccccc2s1)c1ccccc1F,0.3,0.0,-0.1,5.8*,-1.4
O=C1OC(COc2ccc(Br)cc2)CN1c1ccccc1 (stereo unspecified),-0.3,-1.1,-0.5,-0.5,-1.1
CC(=O)NNc1ncnc2c1cnn2-c1ccccc1,-0.1,-1.6,-0.2,0.4,-0.6
Cc1c(NC2=C(Cl)C(=O)N(c3ccccc3Cl)C2=O)c(=O)n(-c2ccccc2)n1C,-0.3,0.9*,0.5,5.1,0.9
Cc1cccc(-c2cccc3c4c([nH]c23)[C@@H]2C[C@H](N(C)C(=O)c3ccco3)[C@H]([C@H](C)O)CN2CC4)c1,.,-0.2,-0.2,-0.8,1.0
O=C(NN=C1CCCCCCC1)c1ccc(F)cc1,0.4,-0.8,0.7,0.3,4.6
COc1ccc(S(=O)(=O)NC(C)C(=O)NCc2ccncc2)cc1OC (stereo unspecified),5.8*,-1.2,0.0,0.2,0.7
O=C(Nc1ccccc1C(=O)NC1CCCC1)NC1CCCC1,5.8*,-1.5,0.1,-1.5,1.1
CCN(CC)CCn1c(NC(=O)c2ccc(Cl)cc2)nc2ccccc21,0.5,1.0*,1.2,5.7*,3.9
S=C(Nc1ccc(-c2nc3ccccc3[nH]2)cc1)Nc1cccnc1,0.9,-0.5,2.0,2.0,10.6*
CC(=O)n1c2c(c3ccccc31)OC(N)=C(C#N)C2c1ccc(C(C)C)cc1 (stereo unspecified),2.9,-1.1,0.0,5.6*,-0.9
COc1cccc(CN2CCNC(=O)C2CC(=O)N(C)Cc2nc(C)cs2)c1OC (stereo unspecified),2.8,-0.5,-0.4,-0.7,0.5
CCCc1ccc(Oc2cc(NN3CCCCC3)c([N+](=O)[O-])cc2[N+](=O)[O-])cc1,1.0,-1.4,0.2,-0.9,5.2
CCOc1cc(C(=O)Nc2cc(C)on2)cc(OCC)c1OCC,-1.6,-1.1,-0.9,-2.1,-1.7
COC(=O)CC1CCc2cc(C)cc(C(=O)CC(C)C)c2O1 (stereo unspecified),.,-0.9,.,-0.9,2.4
SMILES,DAX1 inh-1,ssDAF-12 act,DAX1 inh-2,hcDAF-12 act,hgDAF12 agonist
COc1ccc(Br)cc1Cn1nnc(C(=O)Nc2ccc3c(c2)OCCO3)c1N,-0.5,-1.7,-0.7,-2.2,-2.9
CCc1ccc(-c2cc(C)no2)cc1S(=O)(=O)N1CCN(c2cc(C)ccc2C)CC1,0.7,-0.8,-0.2,-1.2,0.8
Fc1ccc(NCc2cccnc2)cc1F,-1.2,1.2*,0.4,3.9,0.6
Cc1ccc2nc(-c3ccccc3)nn2c1,-3.6,0.7,3.5,6.5*,10.0
S=C(Nc1ccccc1)N1CCN(c2ccccn2)CC1,-0.4,1.9*,-0.7,-1.5,-2.5
c1cncc(-c2nc3ccccc3s2)c1,-0.5,-0.7,1.1,1.8,5.5
CC(=O)NCCC(=O)Nc1nc2c(ccc3ccccc32)s1,0.9,-0.8,0.0,0.7,1.4
COc1ccccc1NC(=S)NNC(=O)c1nn(C)c(C)c1Br,2.2,-0.4,0.8,2.9,12.3*
COc1cccc(CN2CCNC(=O)C2CC(=O)N(C)Cc2cnccn2)c1OC (stereo unspecified),0.3,-1.8,0.3,-0.8,-1.3
O=S1(=O)CC2c3ccc(F)cc3CN2CN1C1CCCC1 (stereo unspecified),.,1.0*,0.2,1.3,-0.6
CC1(C)C2CCC1(CS(=O)(=O)NC(CC(=O)O)c1cccc(Br)c1)C(=O)C2 (stereo unspecified),0.0,-0.9,0.1,-1.9,1.3
COCC#Cc1ccc(CC[C@H]2O[C@H]3CC[C@@H](CO)O[C@H]3C[C@H]2n2cc(C3CC3)nn2)cc1,.,-0.8,-0.3,-1.5,-0.4
CCOC(=O)c1[nH]c2ccccc2c1NC(=S)Nc1cccc(C)c1C,1.6,0.5,0.8,6.2*,0.0
COc1ccc(-n2c(=S)[nH]c(=O)c3cccnc32)cc1,7.2*,-1.4,-0.2,0.5,-0.4
C#CCNC(=O)C[C@@H]1C(=O)N(CCc2ccc(Cl)cc2)/C2=C/CCCCC[C@@]21C(=O)OCC,.,-1.1,-0.9,-2.1,1.1
CC(=O)OCC(=O)C1(O)CCC2C3CCC4=CC(=O)CCC4(C)C3C(O)CC21C (stereo unspecified),-0.3,-1.4,3.7*,-0.4,-3.1
COc1cc(/C=N/NC(=O)COc2ccc(C)cc2)ccc1OC(=O)c1cccs1,-1.8,0.9*,0.2,0.8,4.4
Cc1cccc(S(=O)(=O)NNC(=O)c2cc(-c3ccc(F)cc3)nc3ccccc23)c1,4.3*,-1.4,0.5,-2.3,3.4
COc1ccc(NC(=O)C(c2ccccc2F)n2c(=O)c(-c3cc4ccccc4[nH]3)nc3ccccc32)cc1 (stereo unspecified),.,0.6,0.3,3.7,12.2*
Cc1cccc(C(=O)OCC(=O)N2CCCCCC2)c1O,4.5*,0.0,1.9,4.5,1.8
C[C@@H]1ON(C)[C@H]2C[C@H]3c4cc(-c5ccc(F)cc5)ccc4CCN3C[C@@H]12,.,0.9*,-1.5,-0.7,1.9
Cc1csc(NC(=O)c2nc3nccc(C)n3n2)n1,0.3,-0.9,1.1,1.3,4.1
COc1ccc(C(=O)OCCc2ccc(O)cc2)cc1,2.2,-0.1,1.0,3.1,11.9*

# Assay outcomes (PubChem)
